Structures are written as SMILES. Where “and” joins values, the source holds several entries; their conditions need not be identical. Identical values can stand only once. The panel holds about 83,000 compounds, 20% with a hit somewhere; the sample as a whole holds those more often.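 Each cell line was grown in a 96-well plate and treated with one concentration of compound for 48 hours. Values below 10 were considered active.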 Calls of active or inactive are those of the source.

In the assay the test system is MDA-MB-468 breast. Briefly: NCI-60 one-dose screen, 48 h (100 = growth as untreated, 0 = no growth, -100 = all killed). To be noted: 10 µM unless noted.
On to `C#CCN(C)CCCOc1ccc(NCc2ccc(/C=C/C(=O)NO)cc2)cc1Cl`, for which the growth was -47.6% (active).
`CCN(CC)CCN1C(=O)c2c(c(C)c3c(oc4cc(O)ccc43)c2C)C1=O`: the growth was 96.3% (inactive).
For the molecule `C=C1C(=O)O[C@H]2[C@H]1CC/C(COC(=O)OCCCCCOC(=O)OC/C1=C/CC[C@@]3(C)O[C@H]3[C@H]3OC(=O)C(=C)[C@@H]3CC1)=C\CC[C@@]1(C)O[C@@H]21`, the growth is -38.5% (active).
For the molecule `Cc1ccc(O)c(NC(=O)c2ccc(CNc3ccnc(C(F)(F)F)c3)cc2)c1`, the growth was 76.4% (inactive).
Consider `CCN1CCN(CCNc2nccc(-c3c(-c4cccc(O)c4)nc4sccn34)n2)S1(=O)=O`, for which the growth is 86.7% (inactive) and 81.1% (inactive).
In the case of `c1ccc(C(CC2=NCCCN2)c2ccccc2)cc1`, the growth is 102% (inactive).
In the case of `Cc1nn(-c2ccccc2)c2c1N=c1s/c(=C\c3ccc(C(F)(F)F)cc3)c(=O)n1CN2`, the growth was 44.1% (inactive).
As for `CCCCCCC/C=N/NC(=O)c1ccc(-n2cc(-c3ccccc3)nn2)cc1`, the growth is 82.6% (inactive).
In the case of `CC(=O)Oc1ccc(CCN2C(=O)CSC2=S)cc1`, the growth was -12.9% (active).
As for `CC(C)[C@@]12C[C@@H](OC(=O)[C@H]3CO3)[C@@](C)(O1)[C@@H]1CC[C@@H](C)[C@H]1[C@@H]2OC(=O)/C=C/c1ccccc1`, the growth was 85.8% (inactive).
Consider `CCOC(=O)c1c(C)nn(CC(O)c2ccccc2)c1NC(=O)Nc1cccc(F)c1` (centres undefined), for which the growth was 82.6% (inactive).
Regarding `CN(C)CCCN1c2ccccc2CCc2ccccc21`, the growth is 39.6% (inactive).
The figure for `CS(=O)c1cccc(-c2ccc3nc(N)n(-c4ccc(C(F)(F)F)cc4)c(=O)c3c2)c1` (centres undefined) is 84.4% (inactive); for `O=C(CSc1ccc2nnc(-c3cccc(F)c3)n2n1)Nc1ccc2c(c1)OCO2` it is 23% (inactive).
Under `O=c1cc(-c2ccccc2)nc2cc(-c3ccco3)[nH]n12` stands -1.48% (active); under `C=C1C(=O)O[C@H]2[C@H]1CC/C(COC(=O)n1ccnc1)=C\CC[C@@]1(C)O[C@@H]21`, 79.7% (inactive); under `CCCCc1n(Cc2ccc3ccccc3n2)cc[n+]1Cc1ccc2ccccc2c1`, -31.4% (active).
The figure for `C=C1C(=O)O[C@H]2[C@H]1CC/C(COC(=O)NCc1ccc(Cn3c(=O)sn(CCCCl)c3=O)cc1)=C\CC[C@@]1(C)O[C@@H]21` is -52% (active); for `CCN(CC)c1ccc2nc3ccc(N=Nc4ccc(N(C)C)cc4)cc3[n+](-c3ccccc3)c2c1` it is -65.6% (active).
Turning to `COc1ccc(C(=O)/C=C/c2ccc(Cl)cc2)cc1S(=O)(=O)Nc1c(N)nc(SC)[nH]c1=O`, the growth is 47.3% (inactive).
Take `C/C(CC(C)C)=N/NC(N)=S`: the growth was 7.03% (active).
For `COc1ccc(-c2csc(NC(=O)c3ccc(Cc4n[nH]c(=O)c5cccnc45)cc3)n2)cc1`, the growth is 64.2% (inactive).
As for `CCOC(=O)C1C(=O)C=C(c2ccc(OC)cc2)CC1c1sc(N(C)Cc2ccccc2)nc1Cl` (centres undefined), the growth is 58.3% (inactive).
For `COc1cc2c(cc1NC(=O)C(Cl)Cl)-c1ccc(NC(=O)C(Cl)Cl)cc1C2`, the growth is -58.3% (active).
Turning to `C#Cc1cccc(Nc2ncnc3cc(OCCOC)c(OCCOC)cc23)c1`, the growth is -4.78% (active).
With `O=C(/C=C/c1ccccc1Cl)c1cccc(OCCCCOc2cccc(C(=O)/C=C/c3ccccc3Cl)c2)c1`, the growth was 110% (inactive).
Regarding `COc1ccc(C2=NN(C(C)=O)C(c3cn(Cc4ccc(Cl)cc4)c4ccccc34)C2)cc1` (centres undefined), the growth is 69.2% (inactive).
`CCOC(=O)c1c[nH][nH]c1=O`: the growth is 93.8% (inactive).
With `C#CCN1C(=O)/C(=c2\sc3n(c2=O)C2C(NN=3)N(CC)C(=O)N2CC)c2ccccc21` (centres undefined), the growth is -26.9% (active).
On to `O=C1Nc2ccccc2/C1=C/C(=O)c1ccc(N2CCCCC2)cc1`, for which the growth was 80% (inactive).
Under `Cc1ccc(Nc2cc(Cl)c([N+](=O)[O-])cc2[N+](=O)[O-])cc1` stands -65.8% (active).
Take `CN(C)c1ccc(/C=c2\sc3nc4ccccc4n3c2=O)cc1`: the growth is 78.4% (inactive).
Consider `COCCn1cc(-c2nc(-c3cccnc3)cs2)c2cc(F)ccc21`, for which the growth was 100% (inactive).
Under `COc1ccccc1/C=C1\Oc2cc(OCCCN3CCCC3)ccc2C1=O` stands 85.9% (inactive); under `CC(=O)Nc1sc2c(c1-c1nc3ccccc3s1)CNC2`, -3.09% (active).
Take `COc1ccc(-c2nc3sccn3c2-c2ccnc(NCCCNS(=O)(=O)c3ccc4ccccc4c3)n2)cc1`: the growth was 71.1% (inactive).
As for `CC1C(/C=N/NC(N)=S)C(C#N)(C#N)C1(C#N)C#N` (centres undefined), the growth was 113% (inactive).
With `O=S(=O)(NCCNc1nccc(-c2c(-c3ccc(F)c(O)c3)nc3sccn23)n1)c1ccc(O)cc1`, the growth was 31.4% (inactive).
Take `Brc1ccc(-n2cc(-c3nn[nH]n3)c(-c3cccs3)n2)cc1`: the growth was 92.4% (inactive).

The record behind these values is PubChem BioAssay (NCI).
